Most compounds without a hit are left out; they make up all but 4.1% or so of the library.
DAX1 inh-1: inhibits human nuclear receptor DAX1 | P51843 | HEK293 Gal4-DAX1 luciferase reporter, luminescence | AID 504766 | hit rate 0.99% among 340,000 | inhibition, % at 6.75 µM;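 active means inhibition above the mean over all tested compounds plus 3 SD, cut at about 4.2% in these data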;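 further: 0% = DAX1-transfected cells with DMSO and 100% = empty-vector control cells with DMSO; inhibition shows as a rise in luminescence from relieved DAX1 repression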
Target sequence (P51843 207-470 limits assumed): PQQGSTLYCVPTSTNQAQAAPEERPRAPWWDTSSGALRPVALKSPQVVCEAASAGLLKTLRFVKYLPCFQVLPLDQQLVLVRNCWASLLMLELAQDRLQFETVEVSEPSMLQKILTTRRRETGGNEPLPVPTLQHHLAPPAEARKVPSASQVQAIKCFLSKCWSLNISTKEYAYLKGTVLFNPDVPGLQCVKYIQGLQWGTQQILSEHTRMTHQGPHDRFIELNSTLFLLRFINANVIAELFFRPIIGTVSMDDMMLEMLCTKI
hcDAF12 agonist: activates DAF-12 receptor from parasite H. contortus. activation, % at 6.8 µM. hit rate 1.4% among 370,000. HEK293 hcDAF-12 lit1-tk-luc reporter, luminescence; 0% DMSO, 100% Δ7-dafachronic acid. AID 652067;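 active means activation above the mean of all tested compounds plus 3 SD, cut at about 5.5% in these data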;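 further: 100% = response to 3 µM Δ7-dafachronic acid high control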
DAX1 inh-2: blocks DAX1 repression of SF-1 activated StAR promoter; hit rate 1.1% among 370,000; HEK293T StAR-luciferase reporter, SF-1/DAX-1 repression relief; AID 652010; inhibition, % at 6.8 µM;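 active means inhibition above the mean over all tested compounds plus 3 SD, cut at about 3.6% in these data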;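 further: 0% = DAX-1 cells with DMSO and 100% = cells lacking DAX-1 with DMSO; higher inhibition means more luminescence from relief of DAX-1 repression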
ssDAF-12 act: activators of S. stercoralis DAF-12 nuclear receptor; HEK293 ssDAF-12/GRIP1 lit1-tk-luc reporter, luminescence; % of 3 µM dafachronic acid response; activation, % at 6.8 µM; hit rate 1% among 370,000; AID 652126;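 active means activation above the mean over all tested compounds plus 3 SD, cut at about 0.9% in these data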;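 further: 0% = DMSO-only wells and 100% = 3 µM delta7-dafachronic acid wells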
hgDAF-12 ag: hgDAF-12 agonism, primary luciferase screen. hit rate 1.8% among 370,000. HEK293 GAL4-hgDAF12 UAS-luciferase reporter, agonist luminescence; normalized to butyrate control. AID 687014. activation, % at 6.8 µM;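 active means activation above a cutoff set at the mean of all screened compounds plus 3 SD, cut at about 10% in these data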;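 further: 0% = DMSO wells and 100% = sodium butyrate wells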
* marks the source's active call; other numbers are inactive results; / = no result shown; ! = a repeat was not active.

SMILES | DAX1 inh-1 | hcDAF12 agonist | DAX1 inh-2 | ssDAF-12 act | hgDAF-12 ag
Oc1ccc(C2CNCc3sccc32)cc1O (stereo not drawn) | -0.5 | -2.2 | -0.2 | 1.0* | 0.2
CCCCc1ccc(NC(=O)CC(C)=O)cc1 | 0.7 | 0.1 | 0.1 | -1.6 | 1.1
Cc1ccc(NC(=O)CN(C)C(=O)/C=C/c2cccs2)cc1 | 0.2 | 1.5 | 0.2 | 1.3* | -2.0
Cc1ccc2c(c1)Oc1ccccc1C=C2C(=O)O | 4.3* | 1.0 | 0.5 | -1.1 | -0.8
CCOC(=O)/C(C#N)=C/c1cc(C)n(-c2ccc(C)cc2)c1C | 1.5 | 2.0 | 0.2 | -1.3 | 5.2
O=C(O)c1cccc(-c2noc(-c3cccc(Cl)c3)n2)c1 | -1.6 | 4.2 | 2.5 | 0.3 | 13.0*
Cc1c(C(=O)OC(C)C)sc(NC(=O)c2cnccn2)c1C(=O)OC(C)C | 0.1 | 0.1 | 0.0 | -1.9 | -1.8
Cc1csc2ncc(C(=O)Nc3ccccc3F)c(=O)n12 | 1.4 | 6.2* | 0.7 | 0.3 | 6.0
COc1ccc(N2CC(C(=O)N(C)CC(=O)Nc3ccc(Cl)c(C(F)(F)F)c3)CC2=O)c(OC)c1 (stereo not drawn) | -0.6 | -1.8 | -2.2 | -1.8 | 1.9
CC1(C)Oc2ccc(C(=O)N3CCCC3)cc2NC1=O | / | 2.3 | -0.4 | -0.9 | -0.4
COc1ccc(C)cc1N(C(=O)c1ccccc1)c1nc2ccccc2s1 | -0.3 | 3.5 | -0.3 | 0.3 | 1.4
CCOC(=O)C(Cc1ccccc1)NC(=O)CCc1c(C)nc2ncnn2c1C (stereo not drawn) | 0.5 | 5.7* | 0.3 | -0.7 | 0.5
C[C@H](NC(=O)c1nc[nH]c1C(=O)NC1CCNCC1)C(=O)OC(C)(C)C | 0.0 | -1.6 | -0.1 | -1.0 | 5.7
COCC(=O)OC/C(O)=C(\C#N)c1nc2ccccc2[nH]1 | 4.7* | -1.6 | -1.7 | -1.7 | -4.1
Nc1ccc(S(=O)(=O)N2CCCC2)cc1 | 6.0* | 0.7 | 0.7 | -1.6 | 1.4
O=C(Cn1cnc2ccccc2c1=O)NC1CCS(=O)(=O)C1 (stereo not drawn) | -0.1 | 2.1 | -1.5 | -1.2 | 3.6
Cc1ccc2cc(/C=N/NC(=O)c3ccc(F)cc3)c(Cl)nc2c1 | 0.7 | 0.6 | -1.1 | -2.1 | -1.4
O=C(Nc1ccc(F)cc1)c1cccc2c1C(=O)N(CC1CCCO1)C2 (stereo not drawn) | 4.2* | -3.9 | 2.2 | -1.1 | 1.0
CCCNC(=O)/C=C/c1ccc(C(C)C)cc1 | 5.0* | 0.2 | 1.1 | -1.0 | 6.9
O=C(CN(c1ccc2c(c1)OCCO2)S(=O)(=O)c1ccccc1)NCc1ccco1 | -0.7 | -1.8 | -1.2 | -0.9 | 0.2
O=C1[C@H](c2ccccc2)[C@@H](c2ccccc2)N1c1ccncc1 | -0.8 | -2.3 | 0.4 | -0.9 | 1.2
O=C1C(=O)N(CCO)C(c2ccccc2[N+](=O)[O-])/C1=C(\O)c1ccccc1 (stereo not drawn) | 0.0 | 1.7 | -0.2 | -0.2 | 3.3
Oc1ccccc1C=NN=C1c2ccccc2-c2ccccc21 | 0.8 | 3.4 | -0.6 | 2.1* | 3.2
COc1ccccc1NS(=O)(=O)c1cccc(C(=O)OCc2nc3ccccc3s2)c1 | 1.4 | 5.6* | 1.0 | 2.7* | 4.8
CC(C)(O)C#Cc1ccc(C(=O)NCCC(=O)O)s1 | -0.2 | -2.0 | -0.2 | -1.4 | -1.1
SMILES | DAX1 inh-1 | hcDAF12 agonist | DAX1 inh-2 | ssDAF-12 act | hgDAF-12 ag
OC(COc1ccc2ccccc2c1Cl)CN1CCOCC1 (stereo not drawn) | 1.9 | 1.3 | 1.9 | -0.6 | 11.5*
O=C(NC1CCCCC1)C1CCCN(S(=O)(=O)c2cnc[nH]2)C1 (stereo not drawn) | 5.0* | -0.2 | 0.0 | -1.5 | -0.7
Cc1noc(C)c1COC(=O)c1cc2c(C)nn(-c3ccc(F)cc3)c2s1 | 1.5 | -1.3 | -0.4 | -0.8 | 1.5
CCOc1cc(N2CCOCC2)c(OCC)cc1NC(=O)COC(=O)c1c(CC)noc1C | 0.5 | -0.7 | 0.0 | -0.4 | -1.4
CCN(C(=O)[C@@H](C)[C@@H](O)c1ccc2ccccc2c1)c1ccccc1 | / | -1.3 | -1.3 | -0.8 | -0.9
CC(=O)Nc1ccc(-c2csc(NC(=O)CCNC(=O)c3ccco3)n2)cc1 | 0.6 | 0.1 | -1.2 | -1.3 | -0.7
CC1(C)CC(=O)N(Cc2ccccc2)C(=O)C1 | 4.5* | 0.7 | -0.5 | -1.5 | -1.5
O=C(Nc1ncc([N+](=O)[O-])s1)c1cccs1 | -0.8 | 4.1 | 4.3*! | 0.0 | 8.8
Oc1ccc(N=Nc2ccccc2)cc1 | 2.0 | 3.8 | 0.6 | 0.0 | 9.8
COc1ccc(C2CC(c3ccccc3O)=NN2c2ccccc2)cc1 (stereo not drawn) | 0.0 | 2.8 | 0.5 | -0.5 | -1.9
O=C(Cc1ccccc1[N+](=O)[O-])NCCc1ccc(F)cc1 | 0.8 | 0.9 | -0.3 | 5.1* | -0.4
C=CCn1c(NCc2ccccc2)nc2ccccc21 | 7.1* | 1.8 | 0.2 | -1.3 | 1.3
O=C(O)CN=C(NS(=O)(=O)c1ccc(Cl)cc1)c1ccccc1 | -0.8 | -0.5 | -0.3 | -0.3 | -0.9
NNC(=O)Cn1nnc(-c2ccc(C(F)(F)F)cc2)n1 | / | 1.0 | -0.2 | 0.9* | 2.0
Cc1ccc(NC(=O)CCCCCNS(=O)(=O)c2ccc(C)cc2)cc1 | 0.9 | 1.6 | 0.7 | 1.1* | -1.0
O=c1n(-c2ccc(Br)cc2)cnn1-c1ncccc1[N+](=O)[O-] | 4.3* | 2.8 | 2.7 | -0.8 | 7.8
CCN(CC)CCNC(=O)c1cc2c(-c3ccc(Cl)cc3)nn(C)c2s1 | 2.3 | 9.7* | 2.3 | 0.2 | 2.8
Cc1ccc(C2=NN(C(=O)CCC(=O)O)C(c3cccs3)C2)cc1 (stereo not drawn) | -1.1 | -0.2 | -0.2 | -1.0 | 1.5
O=S1(=O)c2ccc(N3CCSCC3)cc2Oc2ccccc2CN1Cc1cn(Cc2cccc(F)c2)nn1 | / | -1.3 | 0.0 | -1.7 | -2.9
CC(C)(C)c1ccc(OC(=O)N2CCOCC2)cc1 | 0.6 | 4.0 | 1.6 | 0.1 | 10.7*
O=C(Cc1c[nH]c2ccccc12)Nc1ccc(Nc2cccnc2)c(-c2ccc(-c3ccccc3)cc2F)c1 | / | 5.7* | -1.9 | -0.1 | -1.2
COc1cccc(/C=C2/Sc3ccc(C(=O)NCCCN4CCCC4)cc3NC2=O)c1 | 1.4 | -1.6 | 3.7* | -0.6 | 0.5
N/C(=N\OC(=O)COc1ccc(Cl)cc1Br)c1cccnc1 | 1.1 | 1.8 | 1.1 | -0.7 | 11.2*
COc1ccc(C(=O)c2ccccc2)c(O)c1 | 0.7 | -0.9 | -0.4 | -1.3 | 1.0
CCSc1nnc(NC(=O)C2CCCN(S(=O)(=O)c3cnc[nH]3)C2)s1 (stereo not drawn) | 13.3* | -1.0 | 0.9 | -1.1 | -1.5
O=C(Nc1cccc(Cl)c1)Nc1cccc(C(=O)O)c1 | / | 1.4 | 1.2 | 0.8 | 9.7
Cc1ccc(Nc2nc(CSc3nnc(-c4ccc(F)cc4)n3C)cs2)cc1 | -0.4 | 3.7 | 1.5 | -0.8 | 10.9*
Nc1ccccc1Nc1cc(-c2ccccc2)[nH]n1 | 0.6 | 6.0* | 1.9 | -1.4 | 10.2

Bioassay records from PubChem BioAssay.
